# Reference: PubChem BioAssay (NCI)
# This is part of a sample that, as a whole, favours compounds with a hit. Of some 83,000 tested, about 20% had one in any assay.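 48-hour exposure, single concentration, 96-well plates; percent growth endpoint where 0 means no net growth. Active: below 10.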 Values without a mark were called inactive. Calls of active or inactive are those of the source.
# Tests used:
# Assay in all cases: NCI-60 one-dose screen, 48 h (100 = growth as untreated, 0 = no growth, -100 = all killed)
# Settings in all cases: 10 µM unless noted
# SR leukemia = tested on: SR leukemia
# RPMI-8226 leukemia = tested on: RPMI-8226 leukemia
# OVCAR-8 ovarian = tested on: OVCAR-8 ovarian
# OVCAR-5 ovarian = tested on: OVCAR-5 ovarian
# OVCAR-4 ovarian = tested on: OVCAR-4 ovarian
# SK-OV-3 ovarian = tested on: SK-OV-3 ovarian
# IGROV1 ovarian = tested on: IGROV1 ovarian
# OVCAR-3 ovarian = tested on: OVCAR-3 ovarian
# HS 578T breast = tested on: HS 578T breast
# NCI/ADR-RES ovarian = tested on: NCI/ADR-RES ovarian
# T-47D breast = tested on: T-47D breast
# BT-549 breast = tested on: BT-549 breast
# MDA-MB-435 melanoma = tested on: MDA-MB-435 melanoma
# SW-620 colon = tested on: SW-620 colon
# MCF7 breast = tested on: MCF7 breast
# HCT-116 colon = tested on: HCT-116 colon
# HCC-2998 colon = tested on: HCC-2998 colon
# KM12 colon = tested on: KM12 colon
Compound,growth (SR leukemia),growth (RPMI-8226 leukemia),growth (OVCAR-8 ovarian),growth (OVCAR-5 ovarian),growth (OVCAR-4 ovarian),growth (SK-OV-3 ovarian),growth (IGROV1 ovarian),growth (OVCAR-3 ovarian),growth (HS 578T breast),growth (NCI/ADR-RES ovarian),growth (T-47D breast),growth (BT-549 breast),growth (MDA-MB-435 melanoma),growth (SW-620 colon),growth (MCF7 breast),growth (HCT-116 colon),growth (HCC-2998 colon),growth (KM12 colon)
O=S(=O)(Nc1cccc2cc(OS(=O)(=O)c3ccccc3)ccc12)c1ccccc1,25.5%,62.1%,75.2%,91%,71.3%,61.8%,72.5%,66.1%,57.3%,46.2%,45.5%,45.4%,-13.8% (active),29.5%,36.8%,25.4%,96.4%,36.3%
CCCC(C)(C)COC(=O)c1cccc(N)c1,92.8%,108%,84.2%,114%,117%,94.1%,103%,102%,99.3%,102%,92%,79.9%,111%,104%,91.7%,84.9%,96.9%,106%
C=C1C(=O)O[C@H]2[C@H]1CC/C(C(=O)NCCOCCOCC(=O)Nc1ccc(OC)c(C(N)=O)c1O)=C\CC[C@@]1(C)O[C@@H]21,75.3%,97.2%,89.8%,96.4%,101%,91.6%,98.8%,84.3%,93%,104%,70.6%,86.2%,104%,80.1%,83.6%,81.2%,104%,101%
COc1ccc(C(=O)Cn2cnc3c(Nc4cc(C(=O)Nc5ccc(N6CCN(CCO)CC6)cc5)ccc4C)ncnc32)cc1,83.7%,96.7%,104%,104%,106%,99.2%,110%,100%,97.7%,104%,91.6%,94.9%,105%,105%,87.1%,97.3%,97.4%,99.4%
O=C1c2ccccc2OC=C(c2ccccc2)N1CCCCN1CCCCC1,65.2%,23.6%,51.7%,101%,58.7%,13.2%,73.7%,63.6%,75.1%,88.8%,0.353% (active),32.5%,67.4%,71.5%,38.6%,27.2%,69.1%,49.2%
CS(=O)(=O)Nc1cccc(-c2ccc3ncnc(Nc4cncc(Cl)c4)c3c2)c1,-10.5% (active),-8.07% (active),38.7%,56.7%,50.9%,-7.86% (active),-13.8% (active),31.9%,-2.64% (active),79.7%,-21.9% (active),34.8%,49.9%,33.2%,15.6%,30.4%,39.2%,32.7%
CN(C)c1ccc(/C=c2\s/c(=C\C(=O)C(C)(C)C)[nH]c2=O)cc1,92.1%,104%,102%,99.7%,85.3%,100%,88.5%,102%,103%,103%,81.4%,97.3%,89.3%,101%,86.7%,91.2%,107%,81.9%
COc1ccc(Cl)cc1NC(=O)c1cc2c(n1C)-c1nc(NC(=O)C(C)(C)C)sc1CC2,85.2%,83.4%,109%,104%,94.8%,67.7%,98.1%,105%,98.5%,93.8%,64.5%,94.6%,102%,107%,79.4%,85.4%,118%,94.8%
COC(=O)c1ccc2c(c1)Oc1ccc(Cl)cc1-c1cc(C)nn1-2,69.9%,74.9%,72.8%,91.2%,-6.66% (active),53.5%,61.8%,39%,55.1%,73.4%,71.7%,96%,97.5%,68.5%,79.4%,44%,100%,87.7%
CC(C(=O)O)N1C(N)=NNC1c1ccccc1O (stereo unspecified),72.2%,73.1%,90.2%,108%,76.3%,105%,70.9%,83%,91.1%,83.8%,59.7%,104%,104%,95.7%,80.4%,87.4%,92.7%,93.9%
CCCCCCCCCCCCCCCC(=O)NS(=O)(=O)OC[C@H]1O[C@@H](n2cnc3c(N)ncnc32)[C@H](O)[C@@H]1O,0.423% (active),22.8%,-10.9% (active),-45.3% (active),-48.4% (active),-18.5% (active),-52.2% (active),-75.1% (active),-14.6% (active),-20.5% (active),-16.9% (active),-65.2% (active),-74.5% (active),-39.2% (active),5.8% (active),-25.8% (active),-85.9% (active),-39.2% (active)
COc1ccc2c(c1)OC(N)=C(C#N)C2c1ccc(F)c(F)c1 (stereo unspecified),12.2%,7.58% (active),33.9%,51.6%,73.6%,29%,53.5%,15.6%,35.7%,17.9%,46.8%,48.3%,-18.6% (active),21.3%,18.8%,24.2%,49.7%,28.6%
CC(=O)Cc1cccnc1,104%,93%,97%,109%,108%,114%,100%,116%,95.2%,104%,96.2%,92.4%,110%,97.1%,101%,81.6%,108%,105%
COc1cc(NC(=O)C#Cc2ccccc2)c(OC)cc1Cl,12.4%,10.8%,38.6%,79.4%,93.8%,97.8%,4.48% (active),82.8%,79.8%,56.5%,71.1%,51.3%,59.3%,23.9%,22.6%,21.9%,90.9%,49.7%
OCc1cn(-c2ccc(Cl)cc2)nc1-c1ccc(O)cc1,82.1%,97.3%,106%,99.9%,91.6%,105%,91.3%,108%,105%,94.7%,85.3%,86.1%,88.9%,112%,90.4%,96.9%,103%,90.9%
COC(=O)c1ccc(NC(N)=NCC(C)(C)COc2ccc(C(F)(F)F)cc2)nc1,-32.3% (active),10.9%,52.2%,72%,40.6%,106%,21.3%,50%,86.3%,44.6%,28.7%,66.5%,58.3%,27.3%,8.58% (active),0.764% (active),2.3% (active),46.7%
FC(F)(F)c1cccc([Si](F)(c2cccc(C(F)(F)F)c2)c2cccc(C(F)(F)F)c2)c1,74%,52.3%,91.5%,91.3%,65.9%,99%,82.5%,68%,85.3%,72.6%,40.4%,64.5%,95%,82%,67.1%,15.6%,99%,74.8%
